High-throughput results as filed in PubChem BioAssay.
Cav3 T inh = Cav3.2 calcium influx blockers – cell-based, Fluo-4 calcium fluorescence, FDSS, MLSMR library, primary screen; Voltage-dependent T-type calcium channel subunit alpha-1H (Homo sapiens), O95180; Cav3.2-expressing cells; stronger effect = lower value; B-score at 10 µM; 100,000 tested, 4% active; AID 449739, 2010;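 active means single-dose well whose peak fluorescence ratio is a statistical outlier from its plate by either plate-standardised score or position-corrected B-score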
M1 antag = antagonists of rat M1 muscarinic receptor; CHO-M1 cells, Fluo-4 calcium, ACh EC80 antagonist mode; stronger effect = lower value; Muscarinic acetylcholine receptor M1 (Rattus norvegicus), P08482; B-score at 10 µM; 64,000 tested, 3.4% active;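 active means calcium fluorescence response, raw or row-and-column corrected B-score, differing from the plate sample mean either way at a set confidence level, mostly lower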
PLAP act = PLAP enzyme activators, biochemical, luminescence, HTS. Alkaline phosphatase, placental type (Homo sapiens), P05187. purified PLAP enzyme, luminescent substrate read-out; stronger effect = higher value. activation fold at 20 µM. 96,000 tested, 1.2% active; in the data active means activation fold above about 2
M1 agonist = M1 muscarinic receptor agonists, primary screen, CHO-M1 cells, Fluo-4 calcium, agonist mode. 64,000 tested, 3% active. Fluo-4 calcium fluorescence; stronger effect = higher value. B-score at 10 µM. AID 626, 2007;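 active means fluorescence rise, raw or as B-score row- and column-corrected plate score, outside the 99.7% band of its plate's samples, either direction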
An asterisk follows results filed as active; x = not tested or not shown. An excerpt weighted towards active compounds, which were near 7.6% of everything screened.

SMILES | Cav3 T inh | M1 antag | PLAP act | M1 agonist
O=C(c1cc2sccc2n1Cc1ccc(F)cc1)N1CCCc2ccccc21 | -3.8* | x | x | x
CCOc1cc(Br)c(C(=O)O)cc1OC | 0.73 | x | 0.9 | x
COc1cccc(C2Nc3cc(Cl)c(S(N)(=O)=O)cc3S(=O)(=O)N2)c1 (stereo not drawn) | -0.091 | x | 0.6 | x
Cc1nn(Cc2ccccc2)c(Cl)c1C(=O)OCc1nnc(-c2ccc(Cl)cc2)o1 | -7.3* | -1.3 | 1.4 | 2.1
COc1cc(-c2nc3cnccn3c2Nc2ccc(C)cc2)ccc1O | -0.44 | x | 1.6 | x
CC1CC(N(C(=O)c2ccccc2Cl)c2ccccc2)c2ccccc2N1 (stereo not drawn) | x | x | 1.1 | x
CCOc1ccc(N(CC(=O)NC2CCCC2)C(=O)CSc2nnc(COc3ccccc3)o2)cc1 | -5.4* | x | 1.1 | x
CNC(=O)CSCc1cnn(-c2ccccc2)c1-n1cccc1 | 1.2 | x | 1.6 | x
CC(=O)Nc1ccccc1-c1nc2ccc(C(=O)N3CCN(c4cccc(C)c4)C(C)C3)cc2[nH]c1=O (stereo not drawn) | -0.34 | x | 1.5 | x
O=C(CSc1nc2ccccc2[nH]1)NCc1ccco1 | 0.56 | -0.53 | 0.9 | 0.21
CC1CCc2c(C(=O)NCC3CCCO3)csc2C1 (stereo not drawn) | 0.4 | -0.13 | 1.1 | 1.1
CCOc1ccccc1N1CCN(CC(=O)Nc2nnc(CC)s2)CC1 | -0.031 | -0.73 | x | 1.3
c1ccc2[nH]c(CSc3nnc(-c4ccncc4)o3)nc2c1 | 0.0027 | 1.1 | 2.2* | -0.57
CCCC(=O)C1=C(O)C(C(=O)OC)C(C)(C)CC1=NC(C)(C)C (stereo not drawn) | 4.1* | x | 1.2 | x
COc1ccc(OC)c(-n2nnnc2SCC(=O)NCc2ccc3c(c2)OCO3)c1 | x | 0.61 | 1 | 0.33
Cc1ccc(Cn2nnnc2CN2CCC(c3nc4ccc(Cl)cc4[nH]3)CC2)cc1 | -5.7* | x | 1.9 | x
O=C(Cc1c(O)c2ccccc2[nH]c1=O)NC1CCCCCC1 | 0.59 | -0.74 | 0.9 | -0.28
CC(C)CCN1C(=O)c2ccc(C(=O)NCc3ccco3)cc2C1=O | x | 0.56 | 0.9 | 1.5
C#CCn1c(S(=O)(=O)Cc2ccccc2Cl)nc(-c2ccccc2)c1-c1ccccc1 | -7.2* | x | 1.1 | x
Cc1ccc(-n2c(C3CC3c3ccc(Cl)cc3)n[nH]c2=S)cc1 (stereo not drawn) | -0.39 | x | 1.1 | x
FC(F)(F)c1nc(N2CCCC2)ncc1-c1nnnn1-c1ccc(Cl)cc1 | -4.8* | x | 1.4 | x
O=C(NCc1ccco1)c1ccccc1NS(=O)(=O)c1ccc(Br)s1 | -6.1* | x | 1.3 | x
CCCCCOc1ccc2oc(=O)c3c(c2c1)CCCN3C(=O)CN1CCCC(C(=O)OCC)C1 (stereo not drawn) | -4.2 | x | 1.5 | x
Cc1cccc(NC(=O)c2nc(-c3ccccc3)n(-c3ccccc3)n2)c1C | -6.6* | x | 1 | x
Cc1ccc(N2CCN(C(=O)CCc3nc4ccccc4[nH]3)CC2)c(C)c1 | -4.8* | x | x | x
SMILES | Cav3 T inh | M1 antag | PLAP act | M1 agonist
COc1ccc(CNC(=O)C(c2ccc(C)o2)N(C(=O)c2csnn2)c2ccc(C(C)C)cc2)cc1 (stereo not drawn) | -7.1* | x | 1.4 | x
O=C(c1cc(-n2cnnc2)ccc1Cl)N1CCN(c2nc(-c3ccccc3)cs2)CC1 | x | -0.41 | 1.1 | -0.2
CN1C(C(=O)NCc2cccc(Br)c2)CC2Cn3c(nc4cc5ccccc5cc43)C21 (stereo not drawn) | -0.42 | x | x | x
CCOc1ccc(-c2nnc(NC(=O)c3ccc(OCC(C)C)c(OC)c3)o2)cc1 | -4.2* | -0.1 | 1.1 | 0.073
Cc1ccc(NC(=O)CN(C)S(=O)(=O)c2cccc3nsnc23)cc1Cl | -7.2* | 0.0079 | 0.9 | -0.023
CSc1nsc(SCCN2C(=O)c3ccccc3C2=O)n1 | -1.1 | 2.3* | 0.9 | 1.2
c1ccc(CNc2ncnc3nc[nH]c23)cc1 | 0.21 | x | 2* | x
C=CCn1c(CNc2ccccc2)nnc1SCC(=O)N/N=C/c1ccccc1O | -3.2 | x | 1.8 | x
COC(=O)C(CC(=O)c1ccc(Cl)cc1)c1ccc(C(C)C)cc1 (stereo not drawn) | x | x | 0.8 | x
CCCCOc1ccc(-c2nnn(C(C)(C)C(=O)OC)n2)cc1 | -0.37 | 1.5* | 1.4 | 0.3
CN(c1ccccc1C(N)=O)S(=O)(=O)c1ccccc1 | 0.12 | -0.018 | x | -0.1
COC(=O)CNC(=O)c1ccccc1 | 1 | x | x | x
CCC(C)(C)n1nnnc1C(c1cc2cc(C)ccc2[nH]c1=O)N1CCCc2ccccc21 (stereo not drawn) | x | x | 1.6 | x
CCOc1ccc(NC2c3ccccc3C(=O)N2Cc2ccco2)cc1 (stereo not drawn) | -4.7* | -0.17 | 1.2 | 0.13
CC(C)C(=O)Nc1ccnc(-c2cccnc2)n1 | 0.5 | x | 0.8 | x
C=CCn1c(CSc2nc3ccccc3s2)nnc1SCC(=O)NCc1ccccc1 | -4.3* | x | 1.5 | x
COc1ccc(NC2=NCC(=O)N2c2ccccc2)c(OC)c1 | -0.45 | 0.94 | 1 | -0.16
COc1cccc(CNc2ncc(Br)cc2Br)c1O | -0.071 | 0.16 | 1.1 | 0.64
N#CCC(=O)NCCCOC(=O)Nc1ccc(Cl)c(Cl)c1 | -0.26 | -0.49 | 0.9 | -0.98
CC(C)(C)C(=O)NCCc1nc(-c2ccccc2)no1 | 0.44 | x | x | x
CCc1ccc2[nH]c(=O)c(C(c3nnnn3CC3CCCO3)N3CCN4CCCC4C3)cc2c1 (stereo not drawn) | 0.066 | -0.027 | 1.7 | -0.5
CCc1ccc(S(=O)(=O)NCCc2cn3ccsc3n2)s1 | -0.031 | -0.42 | 2* | -0.79
COC(=O)C1=C(N)c2c(F)cccc2C1(C#N)c1ccc(F)cc1 (stereo not drawn) | -5.6* | x | 0.8 | x
Cc1nn(Cc2ccccc2)c(Cl)c1C(=O)OCc1nnc(-c2ccccc2)o1 | -5* | -0.42 | 1.5 | -1.2
COc1ccccc1/C=N/NC(=O)CC(=O)Nc1ccc(Cl)c(Cl)c1 | -5.3* | x | 1 | x
SMILES | Cav3 T inh | M1 antag | PLAP act | M1 agonist
COC(=O)C(CCSC)NC(=O)c1cccc([N+](=O)[O-])c1 (stereo not drawn) | 0.71 | x | 1.1 | x
Cc1ccc(Nc2nc(Cl)nc(N(C)C#N)n2)cc1 | 4* | x | 0.8 | x
Cc1c(C(=O)Nc2ccc(Cl)cc2)c2ccccn2c1C(=O)c1ccc([N+](=O)[O-])cc1 | -7.1* | x | 1 | x
c1ccc(-c2ccc(-c3cnc4n3CCCCC4)cc2)cc1 | -0.66 | x | 1.7 | x
Cn1c(=O)c2c(nc(NCc3ccc4c(c3)OCO4)n2Cc2ccc(F)cc2)n(C)c1=O | -4.3* | -0.2 | 0.9 | -0.63
CC(C)=C1C2CCC1C1C(=O)N(NC(=O)COc3ccc(C(C)(C)C)cc3)C(=O)C21 (stereo not drawn) | -8.4* | x | 1.3 | x
CC(C)N1CC2(c3ccccc3)CN(C(C)C)CC(c3ccccc3)(C1)C2=O | -3.4* | x | 1 | x
CC(=O)c1cccc(NC(=O)c2cc3nc(C)cc(C)n3n2)c1 | 0.37 | 0.083 | 1 | 0.64
O=C(O)c1cc(N2C(=O)C3CC=CCC3C2=O)ccc1NCc1cccnc1 (stereo not drawn) | x | x | 1.1 | x
O=C(Nc1ccc(NC(=S)NC(=O)C(c2ccccc2)c2ccccc2)cc1)c1ccccc1 | -4.3* | x | x | x
CCCCC1=CC2=C(c3ccco3)C(=O)C(C)(OC(=O)c3ccc(OC)cc3)C(=O)C2=CN1C1CCCC1 (stereo not drawn) | -0.22 | x | x | x
COc1cccc(NC(=O)N(Cc2cc3cc(C)cc(C)c3[nH]c2=O)CC2COCCO2)c1 (stereo not drawn) | -2 | -0.73 | 1.7 | 0.75
